This is a sample that favours compounds with a hit; in the whole collection about 17% have one here.
TDP1 cell CPT = DT40-hTDP1 cell growth loss with CPT. chicken DT40 Tdp1-/-;hTDP1 cells + 20 nM CPT, ATP luminescence, 48 h. Potency, µM (series often up to 46.2 µM), for the others: at the highest dose activity change, negative = growth inhibition, usual class: inhibitors. hit rate 12% among 420,000. AID 686979; note: % is set by controls: 0 for no effect and ±100 for the full control effect; nearly all actives have a fitted effect of over 55% in size
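Chicken DT40 Tdp1-/- cells complemented with human TDP1, 400 cells/well, exposed to compounds plus 20 nM camptothecin for at least 48 h at 37 C; viability read as ATP content by CellTiter-Glo luminescence.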
ATXN2 expr inh = ATXN2 expression inhibition | Potency, µM (titrated, usually from 57 µM), for the others: at the top dose activity change, negative = inhibition, usual class: inhibitors | AID 1745845 | HEK-293 ATXN2-luciferase reporter, luminescence, 24 h | hit rate 0.72% among 360,000; note: % is set by controls: 0 for no effect and ±100 for the full control effect; nearly all actives have a fitted effect of over 55% in size
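qHTS (up to 57 uM final) was run with 24 h compound exposure of reporter cells at 37 °C. Each well was multiplexed: SteadyGlo luminescence measured ATXN2-luciferase expression after a fluorogenic Gly-Phe-AFC viability readout (25 uM final).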
ATXN viability = cell viability loss in ATXN counter-screen | hit rate 0.49% among 400,000 | AID 651635 | S2 cells (HEK-293 line with an ATXN2-luciferase reporter) viability, CellTiter-Fluor protease fluorescence, 24 h | Potency, µM (doses to about 56.7 µM), usual class: cytotoxic; note: nearly all actives have a fitted effect of over 40% in size
TGFb SMAD3 inh = TGF-b pathway inhibition; HepG2 CAGA-GFP TGF-b/SMAD3 reporter, GFP fluorescence, 18 h; TGF-beta stimulated, 500 pg/mL final; Potency, µM (top dose mostly 46.1 µM), for inactives: top-dose activity, negative = inhibition, actives largely listed as inhibitors; hit rate 1.2% among 410,000; note: % is set by controls: 0 for no effect and ±100 for the full control effect; nearly all actives have a fitted effect of over 65% in size
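Inhibition of TGF-beta-driven CAGA-GFP reporter expression in HEPG2 cells is measured by cellular GFP fluorescence after 18 h stimulation with 500 pg/mL recombinant TGF-beta in 1% FBS medium at 37 degrees C.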
TDP1 cell noCPT = qHTS for Inhibitors of human tyrosyl-DNA phosphodiesterase 1 (TDP1): qHTS in cells in absence of CPT | DT40 Tdp1-/- hTDP1 cells, no CPT, ATP luminescence, 48 h | Potency, µM (highest dose often 46.2 µM), for inactives: at the highest dose activity change, negative = growth inhibition, hits mostly inhibitors | hit rate 15% among 420,000; note: % is set by controls: 0 for no effect and ±100 for the full control effect; nearly all actives have a fitted effect of over 55% in size
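Seeded 400 DT40-hTDP1 cells/well (vehicle DMSO, no 20 nM CPT); pinned compounds; ≥48 hr at 37 °C; CellTiter-Glo luminescence as viability measure.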
HepG2 viability = HepG2 cytotoxicity, counter-screen for TGF-b inhibitors; HepG2 CAGA-GFP viability, ATP luminescence, 18 h; Potency, µM (highest dose often 46.1 µM), for the others: top-dose activity change, negative = cytotoxicity, hits mostly cytotoxic; hit rate 0.76% among 410,000
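CellTiter-Glo luminescence gave cytotoxicity after 18 hours at 37 degrees C. The cells were HepG2 CAGA-GFP in 1% FBS DMEM, stimulated with 500 pg/mL TGF-beta after compound addition. %Activity was normalised to no-cell wells (complete cell-killing) and DMSO (no toxicity), and curves were fitted and classified.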
An asterisk follows results filed as active; i = inactive; ? = inconclusive; . = not tested or not shown; ! = not active in a repeat; [ ] = dose if it differs, or a comment. Calls come from the whole dose curve; as a rule, active = well fitted curve in the direction sought with a large enough effect; inconclusive = small, poorly fitted or top-dose-only effect, or another doubt; inactive = no such curve, though single readings can be large; an effect the other way counts as inactive or inconclusive. Potency is the fitted concentration of half-maximal effect.

SMILES | TDP1 cell CPT | ATXN2 expr inh | ATXN viability | TGFb SMAD3 inh | TDP1 cell noCPT | HepG2 viability
CCOC(=O)c1c(C)c(-c2ccccc2)n(CC(=O)Nc2cccc(C)c2C)c1C | 13µM* | 4% | i | 0% | 15µM* | 2%
Clc1ccc(-c2cc3ccccc3nc2N2CCOCC2)cc1 | ? | 10% | i | 1% | ? | -15%
COc1ccccc1-c1cc(NC=O)c2ncc(-c3ccc(S(C)(=O)=O)cc3)n2c1 | 12µM* | ? | ? | -8% | 9.2µM* | -34%
Cc1ccc(-c2c(C(=O)NCCc3ccccc3)oc(=O)c3ccccc23)cc1 | 15µM* | . | . | ? | ? | -49%
COc1cccc(NC(=O)/C=C\c2ccc(Cl)cc2)c1 | 30µM* | . | . | . | ? | .
Cc1ccc(Cl)cc1Nc1nn2c(=O)c3ccc(C(=O)NCc4ccc(F)cc4)cc3nc2s1 | 2.1µM* | . | . | -12% | 4.6µM* | -10%
Cc1ccc(CNC(=O)C(=O)NCC(c2ccco2)S(=O)(=O)c2ccc(C)cc2)cc1 (stereo not drawn) | -7% | . | . | 2% | -8% | 6%
Cc1ccc(/C=N/NC(=O)C(C)Oc2cccc3ccccc23)o1 (stereo not drawn) | ? | 7% | i | -11% | ? | 0%
Cc1ccc(NC(=O)COc2ccccc2C(N)=O)cc1S(=O)(=O)N1CCCCCC1 | 4.1µM* | ? | 15µM* | ? | 3.7µM* | -18%
CN[C@@H]1[C@@H](O[C@H]2O[C@H](CO)[C@@H](N)[C@H](O)[C@H]2O)O[C@H]2C[C@@H](N)[C@@H](O[C@H]3[C@H](O)[C@@H](O)[C@H](N)C[C@@H]3N)O[C@@H]2[C@@H]1O | -5%[21.1 µM] | . | i | . | -4%[21.1 µM] | .
COC(=O)[C@@]1(Cc2ccc(F)cc2)[C@H]2c3cc(C(=O)N4CCCC4)n(CCc4ccc(OC)c(Br)c4)c3C[C@H]2CN1C(=O)c1ccccc1 | ? | -26% | ? | . | 18µM* | .
CCOC(=O)C1=Nc2ccccc2C1=[N+]=[N-] | 4.6µM* | ? | . | ? | 7.3µM* | 4%
Cc1ccc2c(CN3CCN(S(=O)(=O)c4ccccc4C(F)(F)F)CC3)cc(=O)oc2c1C | ? | -37% | i | 0% | 23µM* | -1%
Cc1ccc(-c2n[nH]c(=S)n2C)cc1 | 26µM* | 5% | i | -1% | 16µM* | -32%
COc1ccc(CNC(=O)N2CCN(c3ccc(F)cc3)CC2)cc1Cl | ? | -28% | i | 0% | 9.2µM* | -11%
CCCCN(CCCC)Cc1ccc(C(=O)NN)o1 | 12% | . | i | -1% | -7% | -15%
CC1CCN(Cc2nc3c(c(=O)n(C)c(=O)n3C)n2CCCc2ccccc2)CC1 | ? | 5% | i | -6% | 16µM* | -76%
CCOc1ccc(Nc2nc3ccccc3n3c(CC)nnc23)cc1 | ? | 7% | i | 16% | ? | -1%
CN(CC(=O)N1CCCC1)S(=O)(=O)c1ccc2ccccc2c1 | ? | -5% | i | -5% | 21µM* | 2%
COc1cc(O)cc2c1[C@@H]1Oc3c(ccc(O)c3CC=C(C)C)[C@@H]1CO2 | 18µM* | ? | ? | ? | 23µM* | -24%
CCN(CC)S(=O)(=O)c1cccc(NC(=O)CN(C)C2CCCCC2)c1 | ? | -15% | i | 2% | 15µM* | 3%
COc1ccc(C(=O)c2sc(Nc3ccccc3F)nc2N)cc1 | ? | . | ? | -21% | 12µM* | 5%
CC(C)CCNC(=S)Nc1ccc([N+](=O)[O-])cc1 | ? | ? | ? | ? | ? | -47%
Cc1[nH]c2ccccc2c1C(c1c(C)[nH]c2ccccc12)c1c(C)[nH]c2ccccc12 | ? | . | . | ? | ? | -32%
CC(C)[C@H](NC(N)=O)C(=O)Nc1cccc([N+](=O)[O-])c1 | 16% | 11% | i | 0.63µM* | -26% | 14%
SMILES | TDP1 cell CPT | ATXN2 expr inh | ATXN viability | TGFb SMAD3 inh | TDP1 cell noCPT | HepG2 viability
CC(C)N(C(=O)c1nn(C)c2c1CSc1ccccc1-2)C1CCCCC1 | 21µM* | -2% | i | -23% | 10µM* | -1%
CCOc1ccc(C2C(C(=O)c3ccc(C)o3)=C(O)C(=O)N2c2cc(C)on2)cc1OC (stereo not drawn) | -9% | -8% | i | 2% | 19% | 2%
CN(C)c1ccc(C=NC2CCc3ccccc32)cc1 (stereo not drawn) | -1% | . | . | 0% | -20% | -7%
CCN1CCN(Cc2c(O)ccc3c(C)c(-c4ccc(OC)cc4)c(=O)oc23)CC1 | ? | -2% | . | ? | 23µM* | -11%
COc1ccc(NC(=O)c2cc(S(=O)(=O)N3CCCCC3)ccc2OC)cc1 | ? | 0% | ? | -16% | -11% | -19%
COc1ccc(C(C)(O)c2nc(-c3cccc(C(C)C)c3)cs2)cc1 (stereo not drawn) | ? | ? | i | ? | ? | 20µM*
C(=C\c1ccnc2ccccc12)/c1ccc2c(c1)OCO2 | ? | . | . | 8% | ? | -4%
CC(C)(C)c1ccc(-n2nc(C#N)c(Cl)cc2=O)cc1 | 3.7µM* | ? | . | 7.1µM* | 2.9µM* | 6.3µM*
COc1cc(-c2nnc(-c3ccccc3)o2)cc(OC)c1OC | 16µM* | 6% | i | 7% | 12µM* | 2%
O=C(CCS(=O)(=O)c1cccc2nonc12)Nc1cccc(F)c1 | 11% | -11% | i | -10% | -20% | -2%
CN(C)CCC1(C2=CCCC2)CC/C(=C/c2ccc(Cl)cc2)C1=O (stereo not drawn) | 7.3µM* | ? | ? | 0% | 8.2µM* | -88%
CC1(C(=O)NS(=O)(=O)c2cccs2)CCN1C(=O)c1ccccc1CCc1ccccc1 (stereo not drawn) | -5% | 1% | i | -27% | -10% | 21%
Clc1cncc(Cl)c1NNc1c2ccccc2nc2ccccc12 | ? | ? | ? | ? | ? | 1%
CC(C)(C)NS(=O)(=O)c1ccc2[nH]c3c(c2c1)CCCCC3 | ? | 13% | i | -4% | ? | 12%
COc1ccc(C(=O)NC(=S)Nc2ccc(Cc3ccncc3)cc2)cc1 | ? | -26% | ? | -26% | 18µM* | -17%
COc1c(N2CCN(C(=S)Nc3ccc(F)cc3)C(C)C2)c(F)cc2c(=O)c(C(=O)O)cn(C3CC3)c12 (stereo not drawn) | -3% | -1% | i | -14% | -23% | 1%

Screening data deposited in PubChem BioAssay by National Center for Advancing Translational Sciences (NCATS).
